Hits are enriched below; roughly 11% of the tested compounds scored in any of these assays.
ALDH1A1 block: blocks purified human ALDH1A1 activity; 220,000 compounds, 7.3% hits; Purified ALDH1A1, NADH fluorescence, propionaldehyde substrate; Potency, µM (doses to about 75.3 µM), for inactives: top-dose activity, negative = inhibition, actives largely listed as inhibitors;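 further: potency means the concentration at half of the fitted maximal effect; plate controls were no enzyme wells and a reference inhibitor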
Target sequence (P00352 whole entry, looked up): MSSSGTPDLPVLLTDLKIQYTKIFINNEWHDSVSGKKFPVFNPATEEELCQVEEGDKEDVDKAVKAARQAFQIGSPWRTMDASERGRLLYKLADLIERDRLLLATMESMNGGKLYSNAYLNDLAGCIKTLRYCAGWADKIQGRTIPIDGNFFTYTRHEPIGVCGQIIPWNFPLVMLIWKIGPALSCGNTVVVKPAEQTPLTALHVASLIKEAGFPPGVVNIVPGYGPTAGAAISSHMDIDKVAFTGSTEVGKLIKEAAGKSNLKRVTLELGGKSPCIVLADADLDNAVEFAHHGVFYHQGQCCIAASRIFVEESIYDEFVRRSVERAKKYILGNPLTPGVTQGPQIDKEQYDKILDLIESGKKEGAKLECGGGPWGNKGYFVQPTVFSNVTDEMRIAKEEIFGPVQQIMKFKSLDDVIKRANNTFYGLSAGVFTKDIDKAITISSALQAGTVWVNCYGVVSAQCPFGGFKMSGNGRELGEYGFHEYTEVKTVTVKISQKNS
HTT ATP protect: cytoprotection in Huntington HTT-Q103 PC12 cell model; AID 1471; Potency, µM (doses to about 56.4 µM), inactives show cytoprotection (ATP increase), actives largely listed as activators; PC12 HTT-Q103 induced, cytoprotection, ATP luminescence, 40 h; 230,000 compounds, 0.14% hits; active means well fitted curve in the direction sought with a large enough effect; inconclusive means small, poorly fitted or top-dose-only effect, or another doubt; inactive means no such curve, though single readings can be large; an effect the other way counts as inactive or inconclusive; further: potency means the concentration at half of the fitted maximal effect; % of control where 0% means no effect; nearly all actives have a fitted effect of over 45% in size
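Compounds added alongside 100 nM tebufenozide, which induces toxic Q103 huntingtin exon 1-GFP in stable PC12 cells; surviving cells quantified by luminescent ATP measurement. Medium: phenol red-free DMEM, 5% equine and 5% calf serum.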
PNC inhibitor: blocks assembly of the perinucleolar compartment. 140,000 compounds, 3.1% hits. PC3M PTB-GFP, PNC prevalence imaging, 16 h; stronger effect = lower value. activity change (PNC), negative = inhibition, % at 10 µM;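 active means readout at or below -70, meaning at least 70% loss of cells showing the perinucleolar compartment, a nuclear body marking cancer cells; inconclusive means readout between -30 and a set limit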;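 further: plate controls were DMSO wells for no effect and camptothecin positive control wells for full effect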
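PC3M cells stably expressing PTB-GFP, 750–1000 cells/well, treated 16 h at 37 °C with compound (23 nl of library stock), in duplicate. After paraformaldehyde fixation and Hoechst stain, imaged at 20x; PNC prevalence scored by image analysis.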
GoLoco inh red: inhibitors of human Gai1-RGS12 GoLoco interaction (red fluorophore) | P63096 | Gai1:RGS12 GoLoco peptide FP, rhodamine, 10 min | Potency, µM (top dose mostly 61.6 µM), inactives show at the highest dose activity, negative = inhibition, actives largely listed as inhibitors | 230,000 compounds, 0.44% hits; active means well fitted inhibition curve with a large enough effect, not every such curve was filed as active; inactive means no such curve, though single readings can be large or run the other way; further: potency means the concentration at half of the fitted maximal effect; on the % scale 0 is the no-effect control and ±100 the full control effect; nearly all actives have a fitted effect of over 30% in size
HTT aggregate: mutant huntingtin aggregation inhibition; PC12 HttQ103-GFP aggregates, Acumen cytometry, 40 h; Potency, µM (top dose mostly 46.1 µM), for the others: at the highest dose activity change, negative = inhibition, actives largely listed as inhibitors; 220,000 compounds, 1.1% hits; active means well fitted curve in the direction sought with a large enough effect; inconclusive means small, poorly fitted or top-dose-only effect, or another doubt; inactive means no such curve, though single readings can be large; an effect the other way counts as inactive or inconclusive; further: potency means the concentration at half of the fitted maximal effect; on the % scale 0 is the no-effect control and ±100 the full control effect; nearly all actives have a fitted effect of over 60% in size
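Inducible Q103 Huntingtin exon 1–GFP PC12 line, 1500 cells/well in phenol red free DMEM with 5% equine and 5% calf serum. Tebufenozide 100 nM induced expression; compounds titrated; aggregates quantified by cytometry.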
HPGD block: blocks human HPGD enzyme activity; Potency, µM, without a hit: at the top dose activity change, negative = inhibition, usual class: inhibitors; 150,000 compounds, 4.3% hits; purified HPGD, NADH fluorescence kinetic, PGE2 substrate; further: potency means the concentration at half of the fitted maximal effect; on the % scale 0 is the no-effect control and ±100 the full control effect
Target sequence (P15428 whole entry, looked up): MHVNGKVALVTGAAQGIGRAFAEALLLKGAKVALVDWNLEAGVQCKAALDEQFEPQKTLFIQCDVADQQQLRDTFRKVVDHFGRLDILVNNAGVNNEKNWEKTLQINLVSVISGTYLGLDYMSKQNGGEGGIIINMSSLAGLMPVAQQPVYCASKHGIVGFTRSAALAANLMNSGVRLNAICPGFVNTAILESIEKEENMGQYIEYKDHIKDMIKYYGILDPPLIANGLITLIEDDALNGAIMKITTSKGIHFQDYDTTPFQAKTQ
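NADH formation kinetics: reaction with 30 uM PGE2 and 1 mM NAD+ (final), 20 nM enzyme, Tris-HCl pH 8 with Tween 20, after 15 min compound preincubation at room temperature. Fluorescence change, last versus first of five reads.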
Active calls of the source: *; ? = inconclusive; / = not tested or not shown; [ ] = another dose, or the depositor's remark. Unless noted, the call rests on the fitted dose curve; in most records, active means well fitted inhibition curve with a large enough effect (not every such curve was filed as active); inconclusive means small, poorly fitted or top-dose-only effect, or another doubt; inactive means no such curve, though single readings can be large or run the other way.

SMILES	ALDH1A1 block	HTT ATP protect	PNC inhibitor	GoLoco inh red	HTT aggregate	HPGD block
Cc1ccc(-c2nc(CSCC(=O)N3CCN(C(=O)c4ccco4)CC3)c(C)o2)cc1	22µM*	-15%	13	-3%	-18%	-15%
COc1ccc(COC(=O)N/C=C/c2ccco2)cc1	28µM*	/	/	35%	?	/
O=S(=O)(Nc1ccccc1O)c1cccc2cccnc12	-11%	20%[10 µM]	/	31%	10%[9.22 µM]	/
CCC(=O)Nc1cccc(NC(=S)NC(=O)c2cccc(C)c2)c1	25µM*	/	19	-39%	0%	-9%
CC(O)[C@@H](O)[C@H]1CNc2nc(N)[nH]c(=O)c2N1 (stereo partly drawn)	?	/	/	-6%	/	?
COCCOC(=O)C1=C(C)NC(=S)NC1/C=C/c1ccccc1 (stereo not drawn)	0.79µM*	10%[10 µM]	18	-4%	-1%	-15%
O=C(Nc1cccc(C(F)(F)F)c1)C1CCCO1 (stereo not drawn)	3%	5%[10 µM]	/	17%	10%[9.22 µM]	/
CCS(=O)(=O)c1nn2c(N)c(/C=C3/C=CC(=O)C(OC)=C3)c(=O)nc2s1	-9%	6%[10 µM]	-116*	3%	-15%	?
O=c1c(-c2ccc(Cl)cc2)nc2cnc(N3CCOCC3)nc2n1Cc1ccc(F)cc1	?	-1%	/	-2%	/	/
CC1(C)CC(=O)C2=C(C1)NC(=O)CC2c1ccccc1F (stereo not drawn)	-3%	-16%	29	12%	-2%	-11%
Clc1cccc(CN2CCN(c3nc4nonc4nc3NC3CC3)CC2)c1	-15%	-29%[10 µM]	/	-3%	-8%[9.22 µM]	/
CN(C)S(=O)(=O)c1cc(NC(=O)CN2CCN(c3ccc(O)cc3)CC2)ccc1Cl	13µM*	-10%	/	1%	-1%	/
CCCCn1c(=O)c2c(c3ccccc31)OCC(=O)N2	20µM*	-24%[0.074 µM]	19	-5%	4%[9.22 µM]	-11%
Cc1ccc(N2C(=O)CS(=O)C(c3ccccc3)C2=O)cc1C (stereo not drawn)	3.5µM*	-9%[10 µM]	/	-2%	31%	/
COc1ccc(-c2[nH]ncc2CN(Cc2nccn2C)C(C)C)c(F)c1	22µM*	-12%[10 µM]	/	7%	-2%[9.22 µM]	/
Cc1cccc(Nc2ccccc2C(=O)O)c1C	-3%	-11%	73	1%	-1%	-11%
Cc1cc(C)n(-c2nc3nonc3nc2-n2nc(C)cc2C)n1	0%	-8%[10 µM]	16	-5%	0%	-7%
CCCCn1c(CCC)nc([N+](=O)[O-])c1Sc1ccc(Cl)cn1	7.1µM*	10%[10 µM]	?	5%	10%	-15%
Cn1c(=O)c2[nH]c(Nc3ccccc3)nc2n(C)c1=O	9%	8%[10 µM]	-100*	9%	?	-20%
Cc1ccc(S(=O)(=O)Nc2ccc(C(=O)OCC(=O)N(CCC#N)c3ccccc3)cc2)cc1C	-14%	12%[10 µM]	-87*	6%	-12%	-5%
Cc1ccc(S(=O)(=O)Oc2ccc(/C=N/NC(=O)c3cccnc3)cc2)cc1	13µM*	?	/	-10%	24%[9.22 µM]	/
CCn1nnnc1SCC(=O)Nc1ccc(OC)cc1	-3%	-11%[10 µM]	-100*	-2%	12%	-9%
CCC1OC23CCCCC2C(C#N)(C(=N)O3)C1(C#N)C#N (stereo not drawn)	?	-11%	26	35µM*	9%	?
CC(=O)C1CCN(Cc2ccccc2)CC1	-5%	-7%	25	-3%	0%	-10%
CC(C)=N[C@H](C(=O)O)C(C)(C)S	?	-3%[10 µM]	/	-34%[14.2 µM]	/	-6%
SMILES	ALDH1A1 block	HTT ATP protect	PNC inhibitor	GoLoco inh red	HTT aggregate	HPGD block
CC(=O)Nc1ccc(OCC(O)CN2CCN(c3cccc(Cl)c3)CC2)cc1 (stereo not drawn)	7%	10%[10 µM]	-6	3%	-12%	-2%
CC1(C)CC(=O)C=C(N=CC2=C(O)CC(C)(C)CC2=O)C1	8.9µM*	-11%	?	-9%	-28%	-14%
C[C@@H](O)C#C[Si](C)(C)c1ccccc1	-4%	?	/	0%	/	3%
CN(c1ccc(C(=O)NC2CC2)cc1)S(=O)(=O)c1ccccc1	14%	-22%[0.074 µM]	9	7%	-4%	13µM*
CCC(=O)Nc1ccc(N2CCCCC2)cc1	-8%	-10%	31	-1%	?	-13%
O=C(O)c1ccc(Cl)cc1Cl	-9%	-10%	/	7%	/	-11%
O=C(c1cccc(F)c1)N1CCC2(CCCN(c3ccccn3)C2)CC1	?	4%	/	1%	/	-18%
CCc1nnc(NS(=O)(=O)c2ccc(N/C=C/C(=O)c3ccc(C)cc3)cc2)s1	?	32%[10 µM]	-9	2%	16%	18µM*
Cc1ccc(CN2CCc3c(OCC(=O)Nc4cccc(C)c4C)cccc3C2=O)cc1	25µM*	/	-23	-8%	-8%	-19%
Cc1cnc(C(=O)OCC(=O)NC2CCCCCC2)cn1	-2%	-28%	/	-9%	5%	/
CCOc1ccc(NC(=O)CC2SC(=O)N(c3ccccc3)C2=O)cc1 (stereo not drawn)	7.9µM*	2%[10 µM]	/	7%	11%[9.22 µM]	/
O=C(O)CCCC(=O)Nc1ccc(C(=O)N2CCCCC2)cc1	9%	-19%	-16	4%	7%	2.2µM*
O=[N+]([O-])c1cc(/C=N\Nc2nc(-c3ccccc3)cs2)ccc1O	11µM*	-10%	/	-9%	-21%	/
N#Cc1cccc(-c2cncnc2NCc2ccccc2)c1	9%	-8%	/	-2%	/	/
Cn1ncc(Br)c1C(=O)N/N=C/c1ccc(OS(=O)(=O)c2ccccc2)cc1	25µM*	11%[10 µM]	-80*	3%	-1%	-8%
CNS(=O)(=O)c1cccc(C(=O)Nc2cccc(Cl)c2)c1	-2%	-2%	-94*	2%	-30%	-3%
Cn1cccc1Cc1nnc(SCC(=O)Nc2ccc(F)cc2)n1-c1ccc(F)cc1	?	-3%	-16	2%	-1%	-1%
O=C(/C=N\O)NCCCNCc1ccccc1	22µM*	-4%	?	-10%	-6%	-8%
O=C(O)C1=C(C(=O)Nc2cccc(C(F)(F)F)c2)CCCC1	4%	-35%	/	-1%	-4%	/
CCCOC(=O)c1c(-c2ccccc2)nc(CC)c(C(=O)SCC)c1CCC	-7%	11%[1.9 µM]	/	9%	/	4%
Cc1nn2c(=O)c3c4c(sc3nc2n1-c1ccccc1)COC(C)(C)C4	/	-9%[10 µM]	/	7%	-5%[9.22 µM]	/
CC1=C(C(=O)c2ccccc2)C(c2cccc([N+](=O)[O-])c2)NC(=S)N1 (stereo not drawn)	1.1µM*	-12%	/	6%	-3%	/

Screens as filed in PubChem.
